Source: PubChem BioAssay (EPA / NIEHS)
Calls of active or inactive are those of the source. Rule for the calls: active = hit-call score of the fitted dose curve at least 0.9, where 1 is the maximum; inactive = score below 0.9.

Read-out: JUN Transcription Factor, JUN (gene 3725)
Test: LTEA_HepaRG_JUN: Life Technologies and Expression Analysis (LTEA) Assay for JUN Transcription Factor using HepaRG (AID 2283513)
Settings: mRNA level, 48 h; actives raise or lower the signal
Description: LTEA_HepaRG is a cell based, multiplexed-readout assay that uses HepaRG, a human liver cell line, with measurements taken at 48 hours after chemical dosing on a 96-well plate.LTEA_HepaRG_JUN is one of 102 assay component(s) measured in the LTEA HepaRG cell culture assay. It is a marker of Cell proliferation, survival, death.Data from the assay component LTEA_HepaRG_JUN was analyzed into 1 endpoint. This assay endpoint, LTEA_HepaRG_JUN, was analyzed with bidirectional fitting relative to DMSO as the negative control and baseline of activity. Using a type of inducible reporter, measures of mRNA induction for gain or loss-of-signal activity can be used to understand regulation of transcription factor activity. To generalize the intended target to other relatable targets, this assay endpoint is annotated to the dna binding intended target family, where the subfamily is basic leucine zipper.
A total of 1060 chemcials from the ToxCast library were tested in eight-point concentration-response experiments. Cell culture and cytotoxicity assays were conducted at Thermo Fisher Scientific's Custom Services facility (Madison, WI). A single lot of human HepaRG cells (Thermo Fisher Scientific, Frederick, MD) was used for the cell culture experiments. 96-well format collagen type I coated plates of human HepaRG cells were prepared using established methods. Briefly, cryopreserved HepaRG cells were thawed, plated at a density of approximately 100,000 cells/well in HepaRG Thaw, Plate, and General Purpose media (HPRG770, Thermo Fisher Scientific), and incubated for 48 hours. 0.5% DMSO was selected as vehicle control to balance the requisite need of DMSO in HepaRG cultures to maintain differentiation (for example, baseline metabolism, proportions of hepatocytes vs. cholangiocytes), while enabling further hepatic receptor pathway activation (for example, PXR and CAR) in response to chemical exposure. 48 hours after plating, the culture medium was replaced with HepaRG Serum-Free Incudtion Media. Cells were exposed to each test chemical in duplicate and maintained in CO2 incubators for another 48 hours. Chemical plates were thawed to room temperature and 200x concentrations of treatment groups were prepared. 8-point conentration-reponse curves were made with the highest exposure at 100 uM, followed by half-log dilutions, all in 0.5% DMSO. Each test plate contained variouse controls, induction positive controls (1mM phenobarbital), cytotoxicity positive controls ([…] aflatoxin B1), vehicle controls (0.5% DMSO), and total lysis controls (0.5% DMSO). Cell morphology images were taken using an Essen IncuCyte FLR automated microscope, with six 96-well plates imaged in about 24 minutes. Images were captured and exported and JPEG files. Spent culture media was transfered to black-well plates for the LDH assay, and remaining media was sorted at -80 C for later use. Cells were treated with RLT buffer and frozen until shipped for gene expression analysis. Total RNA was isolated from the cell suspension in 75 uL of Buffer RLT (Qiagen, Germantown, MD 20874) by Quintiles/Expression Analysis (Durham, NC) using a custom isolation procedure. Total RNA from each plate well was transferred to a preamplification plate. Fluidigm's 96.96 Dynamic ArrayTM (Fluidigm, Amsterdam, the Netherlands) technology was used for gene expression analyses by quantitative reverse transcription polymerase chain reaction (qRT-PCR, performed by Quintiles/Expression Analysis, Durham, NC)89. Standard TaqManTM Assays (Applied Biosystems/ThermoFisher Scientific, Foster City, CA) were used to assess the expression of 93 genes selected based on their selectivity and sensitivity to important hepatic receptors known to be modulated by environmental chemicals; importance in human hepatocyte functionality; and hepatotoxicity. […]

Row | Compound | AC50 | outcome
1 | CNCc1cc(F)ccc1Oc1ccc(Cl)c(Cl)c1 | 80.5 µM (active) | 
2 | O=C(N[C@@H](Cc1ccccc1)[C@@H](O)C(=O)N1C[C@@H](O)[C@@H](O)C1)c1cc2cc(Cl)ccc2[nH]1 |  | inactive
3 | CNC(=O)[C@H]1O[C@@H](n2cnc3c(NCc4cc(Cl)ccc4OCc4cc(C)no4)ncnc32)[C@H](O)[C@@H]1N |  | inactive
4 | Nc1ccc(S(=O)(=O)c2ccc(N)cc2)cc1 |  | inactive
5 | Cc1cc(NC(=O)C(=O)O)cc(C)c1Oc1ccc(O)c2c1CCC2 |  | inactive
6 | COc1ccc(C)cc1N |  | inactive
7 | C=CCOC(=O)c1ccccc1C(=O)OCC=C |  | inactive
8 | c1cc(-c2ccncc2)ccn1 |  | inactive
9 | O=c1[nH]cc(F)c(=O)[nH]1 |  | inactive
10 | COc1ccc(S(=O)(=O)N2C(=O)[C@@](c3ccccc3OC)(N3C[C@H](O)C[C@H]3C(=O)N(C)C)c3cc(Cl)ccc32)c(OC)c1 |  | inactive
11 | COc1cc(C=O)ccc1O |  | inactive
12 | COc1cc(-c2nc(NC(=O)c3cc4cc(C)cc(C)c4n3CC(=O)O)sc2CCC2CCCCC2)c(OC)cc1Cl | 10.7 µM (active) | 
13 | Cc1cccc(Nc2cc(Cl)nc(SCC(=O)O)n2)c1C |  | inactive
14 | Cc1nc(-c2ccc3c(c2)CCN(CCC2CCC(NC(=O)/C=C/c4ccc(F)cc4)CC2)CC3)no1 (stereo not given) |  | inactive
15 | C1CCC(SSC2CCCCC2)CC1 |  | inactive
16 | CCCCC(CC)COC(=O)CC(C(=O)OCC(CC)CCCC)S(=O)(=O)O (stereo not given) | 77.6 µM (active) | 
17 | CCCCCCCCCCCCCO |  | inactive
18 | CN1CCCC1=O |  | inactive
19 | CN1CCN(Cc2cc(-c3ccc4[nH]c(=O)oc4c3)co2)[C@@H](c2ccc(F)cc2)C1 |  | inactive
20 | Cc1ccc(Cl)cc1 |  | inactive

Row | Compound | AC50 | outcome
21 | CCCCCCCC=O |  | inactive
22 | COc1ccc2c(c1)c(CC(=O)O)c(C)n2C(=O)c1ccc(Cl)cc1 |  | inactive
23 | Clc1cc(Cl)c(Cl)cc1Cl |  | inactive
24 | Cc1ccc(C(C)C)c(O)c1 |  | inactive
25 | Nc1nc(N)c2nc(CNc3ccc(C(=O)N[C@@H](CCC(=O)O)C(=O)O)cc3)cnc2n1 |  | inactive
26 | O=C(O)Cc1ccccc1Nc1c(Cl)cccc1Cl |  | inactive
27 | CC(=O)C(C)=CC1C(C)=CCCC1(C)C (stereo not given) |  | inactive
28 | NS(=O)(=O)c1cc2c(cc1Cl)NCNS2(=O)=O |  | inactive
29 | NC(=O)Cn1c(=O)cc(CCN2CCN(c3nccc4sccc34)CC2)c2ccc(F)cc21 |  | inactive
30 | NCCO |  | inactive
31 | CC1(C)CC(N=C=O)CC(C)(CN=C=O)C1 (stereo not given) |  | inactive
32 | O=c1c(O)c(-c2ccc(O)c(O)c2)oc2cc(O)cc(O)c12 |  | inactive
33 | Cc1cccc([N+](=O)[O-])c1C |  | inactive
34 | Cc1nc(C)nc(N2C[C@@H](C)N(c3ccnc([C@@H](C)O)n3)[C@@H](C)C2)n1 |  | inactive
35 | Nc1ccccc1N |  | inactive
36 | CCOC(=O)C(C)(C)Oc1ccc(Cl)cc1 |  | inactive
37 | CC1=C(/C=C/C(C)=C/C=C/C(C)=C/CO)C(C)(C)CCC1 |  | inactive
38 | CCCCCCC(=O)OCC |  | inactive
39 | COc1cc(S(=O)(=O)O)c(C)cc1N=Nc1c(O)ccc2cc(S(=O)(=O)O)ccc12 |  | inactive
40 | C=CCc1ccc(O)c(OC)c1 |  | inactive
